{
  "source": "PubChem BioAssay",
  "note": "Unmarked numbers belong to inactive results.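 Rule for the calls, unless noted: active = viability at or below 10% of carrier control in both of two separate runs; inconclusive = viability at or below 10% in only one of the two runs; inactive = the rest.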",
  "data": [
    {"biological_target": "Receptor tyrosine-protein kinase erbB-2 (Homo sapiens) (UniProt P04626)", "sequence (P04626 whole entry, looked up)": "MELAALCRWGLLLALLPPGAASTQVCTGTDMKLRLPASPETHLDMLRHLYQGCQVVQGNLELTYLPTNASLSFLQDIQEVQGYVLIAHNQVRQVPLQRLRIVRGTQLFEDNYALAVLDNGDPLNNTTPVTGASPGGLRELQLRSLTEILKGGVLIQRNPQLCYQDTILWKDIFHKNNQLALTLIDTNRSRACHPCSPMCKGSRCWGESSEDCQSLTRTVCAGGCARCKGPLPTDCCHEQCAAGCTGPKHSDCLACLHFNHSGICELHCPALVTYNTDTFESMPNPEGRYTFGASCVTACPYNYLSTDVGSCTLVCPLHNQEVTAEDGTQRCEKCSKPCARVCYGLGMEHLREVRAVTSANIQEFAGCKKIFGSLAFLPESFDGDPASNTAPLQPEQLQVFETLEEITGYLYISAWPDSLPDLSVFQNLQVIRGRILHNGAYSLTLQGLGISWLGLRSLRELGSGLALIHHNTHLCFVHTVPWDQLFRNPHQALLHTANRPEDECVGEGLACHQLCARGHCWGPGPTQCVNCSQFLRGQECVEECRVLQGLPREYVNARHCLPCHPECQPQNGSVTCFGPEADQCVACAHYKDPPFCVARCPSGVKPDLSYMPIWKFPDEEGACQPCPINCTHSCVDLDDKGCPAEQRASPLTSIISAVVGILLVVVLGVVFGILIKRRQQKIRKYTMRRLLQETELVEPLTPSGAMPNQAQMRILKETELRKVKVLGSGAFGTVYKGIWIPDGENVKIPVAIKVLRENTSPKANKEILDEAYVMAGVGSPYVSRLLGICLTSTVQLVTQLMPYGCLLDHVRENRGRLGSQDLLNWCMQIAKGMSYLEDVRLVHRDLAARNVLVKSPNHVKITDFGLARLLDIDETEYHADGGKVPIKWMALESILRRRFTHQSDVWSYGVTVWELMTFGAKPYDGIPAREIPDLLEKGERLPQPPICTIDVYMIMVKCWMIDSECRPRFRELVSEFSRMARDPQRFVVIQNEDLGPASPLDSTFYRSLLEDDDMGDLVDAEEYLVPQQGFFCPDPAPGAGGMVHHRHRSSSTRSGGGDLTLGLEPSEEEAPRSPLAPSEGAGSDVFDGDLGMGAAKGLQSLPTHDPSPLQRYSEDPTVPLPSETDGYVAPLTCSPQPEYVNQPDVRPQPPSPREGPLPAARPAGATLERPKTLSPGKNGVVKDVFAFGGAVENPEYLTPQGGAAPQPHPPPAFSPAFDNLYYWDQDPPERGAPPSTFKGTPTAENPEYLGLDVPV", "assay": "reducers of endogenous Her2 protein level, primary screen, SKBR3 breast tumor cells, AlphaScreen, ATP viability (AID 461;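 active = Her2 level under about 52% in both replicate screens, with viability over 70% of control, limit read from the data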;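 note: lower value means less Her2 protein in the cells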)", "details": "18-24 h, at 10 µM, active compounds read low", "units": {"Her2 level": "%"}, "values": [
      {"smiles": "Cc1nc(CNS(=O)(=O)c2ccc3c(c2)OCCO3)cs1", "Her2 level": 142},
      {"smiles": "CCN(CCNC(=O)C1CCN(S(C)(=O)=O)CC1)c1ccccc1", "Her2 level": 104},
      {"smiles": "CC(C)Cn1c(CN(Cc2ccccc2)Cc2ccccc2)nc2c1c(=O)n(C)c(=O)n2C", "Her2 level": 86.5},
      {"smiles": "CCc1ccc2c(CN(CC)Cc3nc4ccccc4c(=O)[nH]3)cc(=O)oc2c1", "Her2 level": 73.5},
      {"smiles": "Cc1cc2oc(=O)cc(C)c2c(=O)o1", "Her2 level": 136},
      {"smiles": "Cc1ccccc1NC(=O)NCCCN1CCN(C2CCCCC2)CC1", "Her2 level": 102},
      {"smiles": "COc1ccc(S(=O)(=O)NCCC(=O)NC2CCCCCCC2)cc1", "Her2 level": 85.5},
      {"smiles": "CCC(Oc1ccc2ccccc2c1)C(=O)O", "note": "(stereo not given)", "Her2 level": 98.5},
      {"smiles": "COc1ccc(Br)cc1CNC(=O)CCc1nc(-c2ccc(C)cc2)no1", "Her2 level": 77.5},
      {"smiles": "COc1ccc(S(=O)(=O)N2CCCC(C(=O)N3CCCCCC3)C2)cc1", "note": "(stereo not given)", "Her2 level": 80},
      {"smiles": "COc1ccccc1N1CC(O)=C(c2nc3ccccc3c(=O)[nH]2)C1=N", "Her2 level": 72},
      {"smiles": "COc1ccccc1NC(=O)C(O)C(O)C(=O)Nc1ccccc1OC", "note": "(stereo not given)", "Her2 level": 104},
      {"smiles": "COc1cc(CC(=O)NCc2ccc3c(c2)OCO3)cc(OC)c1OC", "Her2 level": 78.5},
      {"smiles": "Cc1cc(OCC(=O)N2CCOCC2)cc2oc(=O)c3ccccc3c12", "Her2 level": 100},
      {"smiles": "COc1cccc(NC(=O)COC(=O)c2ccco2)c1", "Her2 level": 94},
      {"smiles": "CN(Cc1ccccc1)Cc1nc2c(c(=O)n(C)c(=O)n2C)n1Cc1ccc(Cl)cc1", "Her2 level": 102},
      {"smiles": "CCc1ccc(NC(=O)C2CC(=O)N(C(C)C)C2)cc1", "note": "(stereo not given)", "Her2 level": 104},
      {"smiles": "CCOC(=O)N1CCN(c2c(N3CCN(c4ccccn4)CC3)c(=O)c2=O)CC1", "Her2 level": 103},
      {"smiles": "COc1cccc(Oc2cnc(N)nc2-c2ccc(OC)cc2O)c1", "Her2 level": 74.5},
      {"smiles": "O=C(CSc1ncnc2c1oc1ccccc12)Nc1ccccc1F", "Her2 level": 101},
      {"smiles": "Cn1c(=O)c2c(nc(SCCCC#N)n2Cc2ccccc2F)n(C)c1=O", "Her2 level": 84.5},
      {"smiles": "Cn1c(=O)c2c([nH]c(=O)n2C)n(C)c1=O", "Her2 level": 84.5},
      {"smiles": "COc1ccc(-c2cc(C(=O)NCCc3ccccc3)no2)cc1OC", "Her2 level": 85.5},
      {"smiles": "CCCN1CCC(NC(=O)Nc2ccc(OC)c(OC)c2)CC1", "Her2 level": 96.5},
      {"smiles": "c1nnc(NC2=NCCCCC2)s1", "Her2 level": 112},
      {"smiles": "CCOC(=O)CSc1cn2c(n1)CCC2", "Her2 level": 103},
      {"smiles": "COC(=O)c1sc(N2C(=O)C(O)=C(C(=O)c3ccc(C)o3)C2c2ccc(F)cc2)nc1C", "note": "(stereo not given)", "Her2 level": 81.5},
      {"smiles": "CCOCCc1nnc(NC(=O)c2ccc(OC)c(OC)c2)s1", "Her2 level": 86},
      {"smiles": "CN(C1CCCCC1)S(=O)(=O)c1ccc(NC(=O)c2ccco2)cc1", "Her2 level": 91.5},
      {"smiles": "CCCOc1ccccc1NC(=O)c1c(-c2ccccc2)noc1C", "Her2 level": 92},
      {"smiles": "CCNC(=O)N(C(=O)NCC)n1c(C)nnc1C", "Her2 level": 90},
      {"smiles": "O=C(OCC#CCSc1nnc(-c2ccccc2)o1)c1cccs1", "Her2 level": 92},
      {"smiles": "CC1(c2ccc(Cl)cc2)NC(=O)N(CC(=O)NC(=O)NCc2ccco2)C1=O", "note": "(stereo not given)", "Her2 level": 80.5},
      {"smiles": "CCCN1C2=C(C(=O)CCC2)C(c2ccc(O)c(Br)c2)C2=C1CCCC2=O", "Her2 level": 85.5},
      {"smiles": "CCOC(=O)C1=C(CN2CCOCC2)NC(=O)NC1c1cc(C)ccc1C", "note": "(stereo not given)", "Her2 level": 89},
      {"smiles": "Cc1ccc(C(C)C)c(OCCn2c(=O)oc3ccccc32)c1", "Her2 level": 133},
      {"smiles": "Cc1ccc(-c2csc3nnc(SCC(=O)NCc4ccco4)n23)cc1", "Her2 level": 84.5},
      {"smiles": "CC1CCN(C(=O)CCNS(=O)(=O)c2ccccc2)CC1", "Her2 level": 118},
      {"smiles": "Cc1ccc(C)c(-n2c(CNC(=O)c3ccco3)nnc2SCC(=O)Nc2nnc(C)s2)c1", "Her2 level": 94},
      {"smiles": "CSc1nc(=NC(C)=O)ss1", "Her2 level": 88.5}
    ]},
    {"test_system": "not listed separately", "assay": "SK-BR-3 cell growth inhibitors, pilot screen, 24 h, human (AID 572);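 note: compound exposure lasted between 18 and 24 h rather than exactly 24 h; 100% = carrier-treated control wells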", "details": "SK-BR-3 viability, CellTiter-Glo luminescence, at 10 µM, active compounds read low", "units": {"viability": "%"}, "values": [
      {"smiles": "Cc1nc(CNS(=O)(=O)c2ccc3c(c2)OCCO3)cs1", "viability": 96},
      {"smiles": "CCN(CCNC(=O)C1CCN(S(C)(=O)=O)CC1)c1ccccc1", "viability": 91},
      {"smiles": "CC(C)Cn1c(CN(Cc2ccccc2)Cc2ccccc2)nc2c1c(=O)n(C)c(=O)n2C", "viability": 85.5},
      {"smiles": "CCc1ccc2c(CN(CC)Cc3nc4ccccc4c(=O)[nH]3)cc(=O)oc2c1", "viability": 86},
      {"smiles": "Cc1cc2oc(=O)cc(C)c2c(=O)o1", "viability": 101},
      {"smiles": "Cc1ccccc1NC(=O)NCCCN1CCN(C2CCCCC2)CC1", "viability": 102},
      {"smiles": "COc1ccc(S(=O)(=O)NCCC(=O)NC2CCCCCCC2)cc1", "viability": 108},
      {"smiles": "CCC(Oc1ccc2ccccc2c1)C(=O)O", "note": "(stereo not given)", "viability": 89.5},
      {"smiles": "COc1ccc(Br)cc1CNC(=O)CCc1nc(-c2ccc(C)cc2)no1", "viability": 101},
      {"smiles": "COc1ccc(S(=O)(=O)N2CCCC(C(=O)N3CCCCCC3)C2)cc1", "note": "(stereo not given)", "viability": 102},
      {"smiles": "COc1ccccc1N1CC(O)=C(c2nc3ccccc3c(=O)[nH]2)C1=N", "viability": 116},
      {"smiles": "COc1ccccc1NC(=O)C(O)C(O)C(=O)Nc1ccccc1OC", "note": "(stereo not given)", "viability": 111},
      {"smiles": "COc1cc(CC(=O)NCc2ccc3c(c2)OCO3)cc(OC)c1OC", "viability": 99},
      {"smiles": "Cc1cc(OCC(=O)N2CCOCC2)cc2oc(=O)c3ccccc3c12", "viability": 108},
      {"smiles": "COc1cccc(NC(=O)COC(=O)c2ccco2)c1", "viability": 112},
      {"smiles": "CN(Cc1ccccc1)Cc1nc2c(c(=O)n(C)c(=O)n2C)n1Cc1ccc(Cl)cc1", "viability": 67.5},
      {"smiles": "CCc1ccc(NC(=O)C2CC(=O)N(C(C)C)C2)cc1", "note": "(stereo not given)", "viability": 111},
      {"smiles": "CCOC(=O)N1CCN(c2c(N3CCN(c4ccccn4)CC3)c(=O)c2=O)CC1", "viability": 104},
      {"smiles": "COc1cccc(Oc2cnc(N)nc2-c2ccc(OC)cc2O)c1", "viability": 91.5},
      {"smiles": "O=C(CSc1ncnc2c1oc1ccccc12)Nc1ccccc1F", "viability": 96.5},
      {"smiles": "Cn1c(=O)c2c(nc(SCCCC#N)n2Cc2ccccc2F)n(C)c1=O", "viability": 79.5},
      {"smiles": "Cn1c(=O)c2c([nH]c(=O)n2C)n(C)c1=O", "viability": 104},
      {"smiles": "COc1ccc(-c2cc(C(=O)NCCc3ccccc3)no2)cc1OC", "viability": 102},
      {"smiles": "CCCN1CCC(NC(=O)Nc2ccc(OC)c(OC)c2)CC1", "viability": 124},
      {"smiles": "c1nnc(NC2=NCCCCC2)s1", "viability": 91.5},
      {"smiles": "CCOC(=O)CSc1cn2c(n1)CCC2", "viability": 99.5},
      {"smiles": "COC(=O)c1sc(N2C(=O)C(O)=C(C(=O)c3ccc(C)o3)C2c2ccc(F)cc2)nc1C", "note": "(stereo not given)", "viability": 95},
      {"smiles": "CCOCCc1nnc(NC(=O)c2ccc(OC)c(OC)c2)s1", "viability": 107},
      {"smiles": "CN(C1CCCCC1)S(=O)(=O)c1ccc(NC(=O)c2ccco2)cc1", "viability": 91.5},
      {"smiles": "CCCOc1ccccc1NC(=O)c1c(-c2ccccc2)noc1C", "viability": 84.5},
      {"smiles": "CCNC(=O)N(C(=O)NCC)n1c(C)nnc1C", "viability": 100},
      {"smiles": "O=C(OCC#CCSc1nnc(-c2ccccc2)o1)c1cccs1", "viability": 130},
      {"smiles": "CC1(c2ccc(Cl)cc2)NC(=O)N(CC(=O)NC(=O)NCc2ccco2)C1=O", "note": "(stereo not given)", "viability": 96},
      {"smiles": "CCCN1C2=C(C(=O)CCC2)C(c2ccc(O)c(Br)c2)C2=C1CCCC2=O", "viability": 96},
      {"smiles": "CCOC(=O)C1=C(CN2CCOCC2)NC(=O)NC1c1cc(C)ccc1C", "note": "(stereo not given)", "viability": 92},
      {"smiles": "Cc1ccc(C(C)C)c(OCCn2c(=O)oc3ccccc32)c1", "viability": 89},
      {"smiles": "Cc1ccc(-c2csc3nnc(SCC(=O)NCc4ccco4)n23)cc1", "viability": 88.5},
      {"smiles": "CC1CCN(C(=O)CCNS(=O)(=O)c2ccccc2)CC1", "viability": 110},
      {"smiles": "Cc1ccc(C)c(-n2c(CNC(=O)c3ccco3)nnc2SCC(=O)Nc2nnc(C)s2)c1", "viability": 100},
      {"smiles": "CSc1nc(=NC(C)=O)ss1", "viability": 122}
    ]}
  ]
}
